The panel holds about 83,000 compounds, 20% with a hit somewhere; the sample as a whole holds those more often.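 In brief: 96-well plates, 48 h treatment, single concentration, percent growth endpoint.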 Unmarked numbers belong to inactive results. Calls of active or inactive are those of the source. The calls were made as follows: active = growth percent below 10; inactive = the rest.

Holding throughout (assay): NCI-60 one-dose screen, 48 h (100 = growth as untreated, 0 = no growth, -100 = all killed)
One assay relates to SK-MEL-2 melanoma. The conditions noted are these: 10 µM.
A further assay deals with EKVX NSCLC. As to conditions: 10 µM.
The test system of another assay is SN12C renal. As to conditions: 10 µM.
The next assay concerns TK-10 renal. The conditions noted are these: 10 µM unless noted.
In the next assay the test system is ACHN renal. As to conditions: 10 µM.
Another assay deals with A498 renal. As to conditions: 10 µM.
Another assay relates to CCRF-CEM leukemia. As to conditions: 10 µM.
The next assay has as its system MOLT-4 leukemia. As to conditions: 10 µM.
The test system of a further assay is RPMI-8226 leukemia. The conditions noted are these: 10 µM.
The next assay concerns OVCAR-8 ovarian. The conditions noted are these: 10 µM.
A further assay concerns OVCAR-5 ovarian. The conditions noted are these: 10 µM.
Another assay relates to OVCAR-4 ovarian. The conditions noted are these: 10 µM.
The test system of a further assay is SK-OV-3 ovarian. The conditions noted are these: 10 µM.
Another assay has as its system IGROV1 ovarian. As to conditions: 10 µM.
Another assay has as its system OVCAR-3 ovarian. The conditions noted are these: 10 µM.
For the next assay, the system named is HS 578T breast. The conditions noted are these: 10 µM.
The test system of another assay is NCI/ADR-RES ovarian. The conditions noted are these: 10 µM.
Another assay has as its system CAKI-1 renal. As to conditions: 10 µM.
The subject of the next assay is SR leukemia. The conditions noted are these: 10 µM.
The next assay relates to UO-31 renal. The conditions noted are these: 10 µM.

As to `CC(=O)Cc1cc(-c2cc(CC(C)=O)[nH]n2)n[nH]1`, the growth in the assay with SK-MEL-2 melanoma was 111%; in the assay on EKVX NSCLC it was 89.8%; with SN12C renal, 94.2%; in the assay on TK-10 renal, 92.4%; with ACHN renal, 95.1%; in the assay with A498 renal, 99.3%. Also, the growth with CCRF-CEM leukemia was 101%; with MOLT-4 leukemia it was 114%; in the assay on RPMI-8226 leukemia, 109%; in the assay with OVCAR-8 ovarian it was 98.5%; with OVCAR-5 ovarian, 90.2%; with OVCAR-4 ovarian it was 101%. For the same molecule, the growth is 90.9% with SK-OV-3 ovarian; 104% with IGROV1 ovarian; 111% with OVCAR-3 ovarian; 93.2% in the assay with HS 578T breast; 96.7% in the assay on NCI/ADR-RES ovarian.
Turning to `O=C1Cc2ccccc2C(=O)O1`, the growth was 103% in the assay with SK-MEL-2 melanoma; 107% in the assay with EKVX NSCLC; 101% in the assay with SN12C renal; 110% in the assay on TK-10 renal; 99.9% in the assay with CAKI-1 renal; 123% in the assay on A498 renal. The growth in the assay on CCRF-CEM leukemia is 85.8%; in the assay with MOLT-4 leukemia it was 85.4%; with SR leukemia, 79.3%; in the assay with RPMI-8226 leukemia, 93.4%; with OVCAR-8 ovarian it was 102%; in the assay on OVCAR-5 ovarian, 106%. Further, the growth in the assay with OVCAR-4 ovarian was 112%; in the assay on SK-OV-3 ovarian it was 114%; in the assay with IGROV1 ovarian, 114%; in the assay on OVCAR-3 ovarian it was 127%; in the assay on HS 578T breast it was 107%; in the assay on NCI/ADR-RES ovarian, 114%.
With `COc1cc2nn(-c3ccccc3N)nc2cc1OC`, the growth was 106% in the assay with SK-MEL-2 melanoma; 106% in the assay with SN12C renal; 87.6% in the assay with UO-31 renal; 109% with TK-10 renal; 109% in the assay on ACHN renal; 85.6% in the assay with CAKI-1 renal. The growth in the assay with A498 renal was 82.3%; in the assay on CCRF-CEM leukemia, 101%; in the assay with MOLT-4 leukemia, 98.9%; with SR leukemia it was 111%; in the assay on RPMI-8226 leukemia, 100%; in the assay with OVCAR-8 ovarian, 97.1%. The growth in the assay on OVCAR-5 ovarian is 99.6%; in the assay with OVCAR-4 ovarian, 97.7%; in the assay on SK-OV-3 ovarian, 102%; in the assay on IGROV1 ovarian it was 89%; with OVCAR-3 ovarian, 112%; in the assay on HS 578T breast, 92.6%. Besides, the growth with NCI/ADR-RES ovarian was 97.9%.
As to `O=C1C=C(Nc2ccc([N+](=O)[O-])cc2)c2ccccc2C1=O`, the growth with SK-MEL-2 melanoma is -7.97% (active); in the assay on SN12C renal, 39.8%; in the assay with UO-31 renal it was 30%; with TK-10 renal, 80.4%; in the assay with ACHN renal it was 45.8%; with CAKI-1 renal, 67.9%. For the same molecule, the growth in the assay on A498 renal is 40.6%; with CCRF-CEM leukemia, 38.9%; in the assay with MOLT-4 leukemia, 28.5%; in the assay with SR leukemia it was 23.9%; in the assay with RPMI-8226 leukemia it was 18%; in the assay on OVCAR-8 ovarian it was 35.1%. Moreover, the growth with OVCAR-5 ovarian was 86.9%; in the assay on OVCAR-4 ovarian it was 45.3%; in the assay with SK-OV-3 ovarian, 62.3%; in the assay on IGROV1 ovarian it was 60.8%; in the assay with OVCAR-3 ovarian it was 7.94% (active); in the assay on HS 578T breast, 47.5%. In addition, the growth in the assay on NCI/ADR-RES ovarian was 32.5%.
Turning to `O=[N+]([O-])c1ccc(/C=C/C=C/c2ccccc2)c(Cl)c1`, the growth was 94.3% in the assay on SK-MEL-2 melanoma; 98.3% in the assay with SN12C renal; 92.8% with UO-31 renal; 121% in the assay on TK-10 renal; 100% in the assay on ACHN renal; 95% with CAKI-1 renal. For the same molecule, the growth in the assay on A498 renal is 88.9%; with CCRF-CEM leukemia it was 90.7%; in the assay with MOLT-4 leukemia it was 86.4%; with SR leukemia, 95.2%; in the assay with RPMI-8226 leukemia, 87.6%; with OVCAR-8 ovarian, 98.8%. Also, the growth is 102% with OVCAR-5 ovarian; 88% with IGROV1 ovarian; 105% with OVCAR-3 ovarian; 87.7% in the assay with HS 578T breast; 108% with NCI/ADR-RES ovarian.
On to `CC(=O)Cc1ccc(-c2ccccc2)cc1`, for which the growth was 102% in the assay on SK-MEL-2 melanoma; 86.3% in the assay on SN12C renal; 84.8% in the assay with UO-31 renal; 101% with TK-10 renal; 108% with ACHN renal; 104% with CAKI-1 renal. Further, the growth is 89% in the assay with A498 renal; 102% with CCRF-CEM leukemia; 117% in the assay on MOLT-4 leukemia; 102% with SR leukemia; 97.5% in the assay on RPMI-8226 leukemia; 104% with OVCAR-8 ovarian. The growth in the assay on OVCAR-5 ovarian was 112%; in the assay with OVCAR-4 ovarian, 109%; with OVCAR-3 ovarian it was 113%; with HS 578T breast it was 99.4%; with NCI/ADR-RES ovarian, 103%.
With `CN(C)Cc1cc(C(C)(C)CC(C)(C)C)ccc1O`, the growth was 71.1% with SK-MEL-2 melanoma; 98.4% with EKVX NSCLC; 76.2% in the assay with UO-31 renal; 99.8% in the assay on TK-10 renal; 82.4% in the assay on ACHN renal; 90.7% with CAKI-1 renal. Also, the growth with A498 renal was 116%; in the assay with CCRF-CEM leukemia, 99.6%; in the assay with MOLT-4 leukemia, 86.4%; in the assay with SR leukemia it was 87.7%; with RPMI-8226 leukemia it was 95.7%; in the assay on OVCAR-8 ovarian, 106%. The growth was 98.5% with OVCAR-5 ovarian; 86.5% with OVCAR-4 ovarian; 94.5% with SK-OV-3 ovarian; 85.7% in the assay with IGROV1 ovarian; 88.4% in the assay with OVCAR-3 ovarian; 106% with HS 578T breast. In addition, in the assay on NCI/ADR-RES ovarian, the growth is 91.5%.

(Values after PubChem BioAssay (NCI).)
